In ChEMBL document CHEMBL1961873, “Compounds: GSK PKIS; Assays: Nanosyn kinase panel” (2012):

Legend:
[1] = biological target: T1, Serine/threonine-protein kinase TBK1 (Homo sapiens) (UniProt Q9UHD2); settings: at 1 µM;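 note: values are mean inhibition of TBK1, screened as part of the GSK published kinase inhibitor set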
T1 sequence (whole entry): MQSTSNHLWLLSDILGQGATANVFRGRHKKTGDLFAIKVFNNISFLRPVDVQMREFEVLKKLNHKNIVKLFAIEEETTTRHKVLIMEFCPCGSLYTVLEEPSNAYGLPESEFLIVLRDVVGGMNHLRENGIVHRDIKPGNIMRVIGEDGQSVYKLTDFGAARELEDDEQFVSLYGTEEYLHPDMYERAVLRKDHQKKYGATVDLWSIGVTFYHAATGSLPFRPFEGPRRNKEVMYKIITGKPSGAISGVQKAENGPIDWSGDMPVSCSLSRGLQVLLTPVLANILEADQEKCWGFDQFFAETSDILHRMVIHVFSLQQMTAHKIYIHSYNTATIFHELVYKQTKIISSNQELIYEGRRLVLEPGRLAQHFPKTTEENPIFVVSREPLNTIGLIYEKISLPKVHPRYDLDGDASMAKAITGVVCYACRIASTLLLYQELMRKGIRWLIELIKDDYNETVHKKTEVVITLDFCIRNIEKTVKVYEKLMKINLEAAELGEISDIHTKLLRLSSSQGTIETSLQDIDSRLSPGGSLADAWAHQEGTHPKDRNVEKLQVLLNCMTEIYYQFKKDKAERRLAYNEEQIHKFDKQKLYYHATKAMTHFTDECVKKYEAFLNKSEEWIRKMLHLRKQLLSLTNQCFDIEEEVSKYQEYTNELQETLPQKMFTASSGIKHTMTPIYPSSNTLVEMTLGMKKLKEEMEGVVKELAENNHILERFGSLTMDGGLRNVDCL

[2] = biological target: T2, Testis-specific serine/threonine-protein kinase 1 (Homo sapiens) (UniProt Q9BXA7); settings: at 0.1 µM
T2 sequence (whole entry): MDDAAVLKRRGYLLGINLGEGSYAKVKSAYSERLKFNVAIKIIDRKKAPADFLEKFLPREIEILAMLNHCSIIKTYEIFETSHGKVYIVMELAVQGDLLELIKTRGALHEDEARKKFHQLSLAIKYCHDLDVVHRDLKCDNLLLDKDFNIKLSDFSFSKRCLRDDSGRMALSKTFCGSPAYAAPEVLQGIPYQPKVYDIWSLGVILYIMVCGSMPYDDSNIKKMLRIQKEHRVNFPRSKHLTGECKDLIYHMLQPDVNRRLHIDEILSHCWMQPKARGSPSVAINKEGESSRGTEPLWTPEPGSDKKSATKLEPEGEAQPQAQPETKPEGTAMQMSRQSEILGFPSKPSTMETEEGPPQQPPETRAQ

[3] = biological target: T2, Testis-specific serine/threonine-protein kinase 1 (Homo sapiens); settings: at 1 µM
[4] = biological target: T3, Testis-specific serine/threonine-protein kinase 2 (Homo sapiens) (UniProt Q96PF2); settings: at 0.1 µM
T3 sequence (whole entry): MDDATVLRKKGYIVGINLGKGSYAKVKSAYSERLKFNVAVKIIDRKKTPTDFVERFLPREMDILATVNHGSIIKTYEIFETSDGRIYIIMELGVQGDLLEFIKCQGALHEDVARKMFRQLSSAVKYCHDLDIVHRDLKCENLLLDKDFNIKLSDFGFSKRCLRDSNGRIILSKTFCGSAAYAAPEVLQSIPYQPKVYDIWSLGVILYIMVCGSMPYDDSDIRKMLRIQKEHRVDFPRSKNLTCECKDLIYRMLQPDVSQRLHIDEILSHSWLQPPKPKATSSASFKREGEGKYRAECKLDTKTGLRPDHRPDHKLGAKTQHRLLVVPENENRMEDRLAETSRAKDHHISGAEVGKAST

[5] = biological target: T3, Testis-specific serine/threonine-protein kinase 2 (Homo sapiens); settings: at 1 µM
[6] = biological target: Casein kinase I isoform alpha (Homo sapiens) (UniProt P48729); settings: at 0.1 µM
Sequence of Casein kinase I isoform alpha (Homo sapiens) (P48729 2-337 limits assumed): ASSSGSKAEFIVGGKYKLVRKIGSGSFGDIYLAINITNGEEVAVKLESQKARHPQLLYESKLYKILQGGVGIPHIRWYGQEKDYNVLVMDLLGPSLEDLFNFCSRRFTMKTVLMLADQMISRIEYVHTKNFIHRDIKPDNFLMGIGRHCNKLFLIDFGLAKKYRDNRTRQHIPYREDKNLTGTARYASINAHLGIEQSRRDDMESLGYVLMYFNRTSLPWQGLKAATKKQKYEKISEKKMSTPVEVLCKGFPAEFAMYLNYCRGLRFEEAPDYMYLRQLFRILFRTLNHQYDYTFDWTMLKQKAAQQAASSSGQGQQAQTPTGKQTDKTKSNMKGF

[7] = biological target: Casein kinase I isoform alpha (Homo sapiens) (UniProt P48729); settings: at 1 µM
[8] = biological target: Casein kinase I isoform gamma-1 (Homo sapiens) (UniProt Q9HCP0); settings: at 0.1 µM
Sequence of Casein kinase I isoform gamma-1 (Homo sapiens) (Q9HCP0 whole entry, looked up, canonical isoform): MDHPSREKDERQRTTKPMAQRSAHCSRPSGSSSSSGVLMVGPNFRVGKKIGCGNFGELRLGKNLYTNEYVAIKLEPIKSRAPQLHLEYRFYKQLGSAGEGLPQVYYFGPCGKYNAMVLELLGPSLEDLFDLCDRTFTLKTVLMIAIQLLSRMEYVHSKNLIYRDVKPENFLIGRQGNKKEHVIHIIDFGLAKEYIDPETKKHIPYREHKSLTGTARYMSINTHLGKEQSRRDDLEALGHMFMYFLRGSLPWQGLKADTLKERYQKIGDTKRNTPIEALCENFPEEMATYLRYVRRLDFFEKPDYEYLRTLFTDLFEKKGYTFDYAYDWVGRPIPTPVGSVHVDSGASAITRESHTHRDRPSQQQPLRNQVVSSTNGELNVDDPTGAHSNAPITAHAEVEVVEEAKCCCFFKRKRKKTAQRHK

[9] = biological target: Casein kinase I isoform gamma-1 (Homo sapiens) (UniProt Q9HCP0); settings: at 1 µM
[10] = biological target: Casein kinase I isoform gamma-2 (Homo sapiens) (UniProt P78368); settings: at 0.1 µM
Sequence of Casein kinase I isoform gamma-2 (Homo sapiens) (P78368 whole entry, looked up, canonical isoform): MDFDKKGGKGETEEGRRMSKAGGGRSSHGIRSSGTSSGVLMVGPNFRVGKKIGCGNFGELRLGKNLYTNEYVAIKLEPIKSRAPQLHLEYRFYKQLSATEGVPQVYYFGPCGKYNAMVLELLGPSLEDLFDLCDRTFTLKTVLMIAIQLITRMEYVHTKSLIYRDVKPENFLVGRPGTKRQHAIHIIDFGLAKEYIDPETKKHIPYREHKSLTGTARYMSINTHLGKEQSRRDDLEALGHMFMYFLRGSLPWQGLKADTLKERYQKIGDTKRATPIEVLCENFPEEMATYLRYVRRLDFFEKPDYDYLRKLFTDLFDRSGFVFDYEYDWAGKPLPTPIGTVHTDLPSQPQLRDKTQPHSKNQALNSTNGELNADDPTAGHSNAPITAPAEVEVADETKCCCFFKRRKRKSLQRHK

[11] = biological target: Casein kinase I isoform gamma-2 (Homo sapiens) (UniProt P78368); settings: at 1 µM
[12] = biological target: Casein kinase I isoform gamma-3 (Homo sapiens) (UniProt Q9Y6M4); settings: at 0.1 µM
Sequence of Casein kinase I isoform gamma-3 (Homo sapiens) (Q9Y6M4 whole entry, looked up, canonical isoform): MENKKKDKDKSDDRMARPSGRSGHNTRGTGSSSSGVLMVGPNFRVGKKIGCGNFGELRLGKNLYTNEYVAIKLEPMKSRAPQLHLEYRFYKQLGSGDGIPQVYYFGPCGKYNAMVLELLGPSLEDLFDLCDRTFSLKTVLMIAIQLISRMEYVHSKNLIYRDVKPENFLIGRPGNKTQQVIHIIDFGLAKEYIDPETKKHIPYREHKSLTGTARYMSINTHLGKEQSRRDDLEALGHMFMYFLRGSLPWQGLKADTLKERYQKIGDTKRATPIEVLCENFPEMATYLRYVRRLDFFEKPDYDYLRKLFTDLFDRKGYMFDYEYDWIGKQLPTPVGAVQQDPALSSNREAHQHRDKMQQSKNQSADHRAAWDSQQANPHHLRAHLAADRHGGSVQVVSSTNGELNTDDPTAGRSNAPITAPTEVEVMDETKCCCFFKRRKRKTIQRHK

[13] = biological target: Casein kinase I isoform gamma-3 (Homo sapiens) (UniProt Q9Y6M4); settings: at 1 µM
[14] = biological target: Cyclin-dependent kinase 1 (Homo sapiens) (UniProt P06493); settings: at 0.1 µM
Sequence of Cyclin-dependent kinase 1 (Homo sapiens) (P06493 whole entry, looked up): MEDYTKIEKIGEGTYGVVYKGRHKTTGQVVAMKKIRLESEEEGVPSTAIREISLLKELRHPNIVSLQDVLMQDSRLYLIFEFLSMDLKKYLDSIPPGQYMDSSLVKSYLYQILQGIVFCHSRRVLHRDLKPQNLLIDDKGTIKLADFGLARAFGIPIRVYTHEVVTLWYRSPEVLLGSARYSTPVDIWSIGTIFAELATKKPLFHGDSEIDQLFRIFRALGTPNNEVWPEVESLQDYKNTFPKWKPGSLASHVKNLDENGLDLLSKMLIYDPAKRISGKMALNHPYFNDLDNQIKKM

[15] = biological target: Cyclin-dependent kinase 1 (Homo sapiens) (UniProt P06493); settings: at 1 µM
[16] = biological target: Cyclin-dependent kinase 2 (Homo sapiens) (UniProt P24941); settings: at 0.1 µM
[17] = biological target: Cyclin-dependent kinase 2 (Homo sapiens) (UniProt P24941); settings: at 1 µM
[18] = biological target: Cyclin-dependent kinase 2 (Homo sapiens) (UniProt P24941); settings: at 0.1 µM; remark: listed apart in the source
[19] = biological target: Cyclin-dependent kinase 2 (Homo sapiens) (UniProt P24941); settings: at 1 µM; remark: listed apart in the source
[20] = biological target: CDK3/Cyclin E (Homo sapiens) (UniProt P24864+Q00526); settings: at 0.1 µM;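 note: reported percentages are mean inhibition values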
Sequence of CDK3/Cyclin E (Homo sapiens) (P24864 whole entry, looked up): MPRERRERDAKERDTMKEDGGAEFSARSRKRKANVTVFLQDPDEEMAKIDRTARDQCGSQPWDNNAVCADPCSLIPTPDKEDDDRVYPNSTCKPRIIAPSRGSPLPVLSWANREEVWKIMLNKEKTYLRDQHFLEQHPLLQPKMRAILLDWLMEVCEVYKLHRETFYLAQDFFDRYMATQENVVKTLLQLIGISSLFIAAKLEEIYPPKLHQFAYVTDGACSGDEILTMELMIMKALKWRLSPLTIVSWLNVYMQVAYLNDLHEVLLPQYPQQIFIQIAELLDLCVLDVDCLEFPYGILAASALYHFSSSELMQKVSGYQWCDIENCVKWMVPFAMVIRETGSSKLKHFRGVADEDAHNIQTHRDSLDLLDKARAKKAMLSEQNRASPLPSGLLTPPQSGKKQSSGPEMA
Sequence of CDK3/Cyclin E (Homo sapiens) (Q00526 whole entry, looked up): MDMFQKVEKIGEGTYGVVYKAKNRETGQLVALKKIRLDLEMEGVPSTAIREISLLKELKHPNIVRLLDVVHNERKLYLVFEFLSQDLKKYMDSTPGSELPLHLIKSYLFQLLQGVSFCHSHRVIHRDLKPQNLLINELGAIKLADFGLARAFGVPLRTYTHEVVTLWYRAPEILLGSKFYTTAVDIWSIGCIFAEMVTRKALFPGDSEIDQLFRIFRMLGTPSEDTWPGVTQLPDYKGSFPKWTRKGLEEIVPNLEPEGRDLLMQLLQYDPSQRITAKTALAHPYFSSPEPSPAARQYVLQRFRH

Structure (SMILES)	inhibition [1]	inhibition [2]	inhibition [3]	inhibition [4]	inhibition [5]	inhibition [6]	inhibition [7]	inhibition [8]	inhibition [9]	inhibition [10]	inhibition [11]	inhibition [12]	inhibition [13]	inhibition [14]	inhibition [15]	inhibition [16]	inhibition [17]	inhibition [18]	inhibition [19]	inhibition [20]
CC1=C(C(=O)Nc2ccc3[nH]ncc3c2)C(c2ccc(Cl)c(Cl)c2)CC(=O)N1 (stereo not given)	0.46%	2.84%	-0.6%	1.93%	-1.29%	-1.74%	1.97%	0.83%	1.68%	0.32%	1.4%	-0.44%	1.59%	-0.56%	-1.08%	0.45%	4.04%	-0.59%	3.25%	-0.69%
COc1cc2ncn(-c3cc(OCc4ccccc4Cl)c(C(N)=O)s3)c2cc1OC	28.7%	1.82%	4.67%	0.7%	1.63%	1.79%	0.67%	0.19%	1.8%	-0.04%	1.68%	1.38%	2.71%	1.92%	6.22%	1.7%	6.39%	2.24%	5.06%	3.11%
Nc1ncnc2occ(-c3ccc(NC(=O)Nc4cccc(C(F)(F)F)c4)cc3)c12	4.59%	4.54%	4.9%	1.47%	2.55%	3.35%	5.6%	5.08%	10.1%	4.03%	7.31%	3.11%	10.3%	-0.24%	4.91%	2.4%	8.86%	4.68%	10.8%	2.04%
N#Cc1c(NC(=O)c2cccc3ccccc23)sc2c1CCCC2	6.64%	3.39%	2.26%	0.88%	0.92%	-0.66%	2.15%	2.73%	2.82%	2.2%	3.02%	2.06%	2.66%	1.07%	5.24%	4.98%	0.97%	5.24%	6.76%	2.56%
O=C(Nc1n[nH]c2nc(-c3ccco3)c(Br)cc12)C1CC1	4.8%	4.63%	1.5%	-0.36%	-1.08%	1.36%	3.16%	3.71%	2.78%	2.3%	2.51%	2.64%	0.87%	0.89%	5.15%	3.87%	28.4%	3.75%	9.11%	3.8%
CCn1c(-c2nonc2N)nc2cnc(Oc3cccc(NC(=O)c4ccc(OCCN5CCOCC5)cc4)c3)cc21	7.42%	24.3%	72.8%	2.29%	3.44%	0.67%	1.31%	3.07%	2.93%	2.55%	3.09%	1.57%	1.58%	0.45%	3.69%	2.58%	7.1%	2.65%	5.1%	-0.07%
NCc1ccc(-c2nc(-c3ccc(Cl)c(O)c3)c(-c3ccncc3)[nH]2)cc1	1.76%	0.52%	0.46%	-0.98%	-1.3%	3.06%	15.7%	0.41%	2.73%	0.27%	2.74%	0.3%	3.09%	1.68%	3.12%	1.79%	0.56%	1.58%	2.98%	0.9%
